Screens as filed in PubChem.
Shown are actives, neighbours in structure and some others; about 21% of the full set was active somewhere.
Cycloheximide cs = Cycloheximide Counterscreen for Small Molecule Inhibitors of Shiga Toxin. max response, %. cell reporter, cycloheximide protein synthesis inhibition counterscreen. hit rate 12% among 300,000; in the data active = max response mostly above about 13%, no sharp cut-off; inactive = mostly below about 14%; note: read at 38.3 µM for the half of the compounds with a filed dose
Pf growth 96h = Primary qHTS for delayed death inhibitors of the malarial parasite plastid, 96 hour incubation; hit rate 6.9% among 320,000; Potency, µM (doses to about 28.7 µM), most hits filed as inhibitors; AID 504834, 2011; P. falciparum luciferase reporter growth, 96 h
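Parasite growth measured via integrated firefly luciferase reporter in P. falciparum. Infected erythrocytes at 2% hematocrit, 0.05% parasitemia final were treated 96 hours at 37 C under 5% CO2, and luminescence was read.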
HCV inhibitor = qHTS Assay for Inhibitors of Hepatitis C Virus (HCV); Huh7.5.1 HCVcc-Cre infection, luciferase reporter, 44 h; Potency, µM (doses to about 41.8 µM), hits mostly inhibitors; AID 651820, 2012; hit rate 3.4% among 340,000
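Reporter virus HCVcc-Cre (~0.5 moi) infects cells exposed to compound; seeding density 1,000 cells/well with 4 h settling beforehand. Luminescence, 15 sec read, taken 44 h post-infection following a 15 min RT substrate incubation.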
HCMV inh = qHTS Assay for inhibitors of the human cytomegalovirus (HCMV). activity change, negative = inhibition, % at 57.5 µM. HFF cells, HCMV-luciferase reporter, 72 h; hits give low values. hit rate 4.5% among 410,000; in the data active = activity change below about -60%; inconclusive = no clear call, values can overlap the other calls; inactive = above about -39%
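Two-dose cell screen: HFF monolayers treated with compounds and infected with luciferase-expressing HCMV at 1 PFU/cell, 72 h at 37C, then lysed for luciferase measurement.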
Shiga toxin inh = A qHTS for Small Molecule Inhibitors of Shiga Toxin. AID 2315, 2010. Vero cells, Shiga toxin protein synthesis inhibition reporter. hit rate 9.2% among 290,000. inhibition, % at 38.7 µM; in the data active = inhibition mostly above about 28%, no sharp cut-off; inactive = mostly below about 43%
Pf growth 48h = Primary qHTS for delayed death inhibitors of the malarial parasite plastid, 48 hour incubation. P. falciparum luciferase growth in erythrocytes, 48 h. Potency, µM (doses to about 28.7 µM), hits mostly inhibitors. hit rate 5.9% among 310,000
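Erythrocytes infected with P. falciparum carrying an integrated firefly luciferase reporter (2% hematocrit, 0.1% parasitemia final) were exposed to compounds in RPMI 1640 with 0.5% Albumax at 37 C, 5% CO2. Growth inhibition was scored as reduced luminescence.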
A number is an active result; . = inactive; ? = inconclusive; / = no result shown; + = active, no number; [ ] = dose if it differs, or a comment. Unless noted, calls come from the whole dose curve; as a rule, active = well fitted inhibition curve with a large enough effect; inconclusive = small, poorly fitted or top-dose-only effect, or another doubt; inactive = no such curve, though single readings can be large or run the other way.

SMILES	Cycloheximide cs	Pf growth 96h	HCV inhibitor	HCMV inh	Shiga toxin inh	Pf growth 48h
O=C(NCCc1cn2ccccc2n1)c1ccc(Br)o1	.	.	.	.	.	.
Fc1cc(Br)ccc1NC(=S)NCCc1ccccc1	46.1	.	.	.	139.1	.
Cc1ccc(S(=O)(=O)NC(=O)NC2CCCCCCC2)cc1	/	.	/	/	/	.
O=[N+]([O-])c1ccc(Oc2cccc(Br)c2)c2ccncc12	.	/	?	.	.	12µM
O=C(Nc1cccc(C(F)(F)F)c1)Nc1ccc2snnc2c1	/	/	/	-105	/	/
C/C(Cl)=C\Cn1c(NCCc2ccccc2)nc2c1c(=O)n(C)c(=O)n2C	.	.	2.5µM	-95	.	9.3µM
N#Cc1c(C(F)(F)F)cc(-c2cccs2)nc1SCC(=O)Nc1ccc(Cl)cc1	/	/	/	-92	/	/
COC(=O)[C@@H]1[C@@H](CO)[C@@H]2Cn3c(ccc(Br)c3=O)[C@@H]2N1C	/	/	/	.	/	/
Cc1cccc(NS(=O)(=O)c2ccc3c(c2)Cc2cc(S(=O)(=O)Nc4cccc(C)c4C)ccc2-3)c1C	.	.	.	.	.	9.3µM
COc1ccccc1C(=O)NCCC(=O)N1CCN(c2ccccc2O)CC1	/	?	.	.	/	12µM
COC(=O)N/N=C/c1cn(Cc2ccc(F)cc2)c2ccccc12	.	.	.	.	.	?
CN(C)CCNC(=O)C1CCN(Cc2cc3ccccc3n2Cc2ccccc2)CC1	/	/	/	-101.4	/	/
O=C1Nc2ccccc2C12NCCc1c2[nH]c2ccccc12 (stereo unspecified)	.	/	.	.	.	6.57µM
Cc1cc(/C=C2\SC(=Nc3ccc(F)cc3)NC2=O)c(C)n1-c1ccc(S(N)(=O)=O)cc1	.	/	3.5µM	-84	.	13µM
O=C(Nc1nc2c(s1)CCCC2)c1ccc(S(=O)(=O)N2CCCc3ccccc32)cc1	10.3	10.4µM	?	-85.3	.	?
O=C(/C=C/c1ccccc1)NC1CCS(=O)(=O)C1 (stereo unspecified)	.	.	.	.	.	.
COc1ccc(S(=O)(=O)Nc2cc3c4c(oc3c3ccccc23)CCCC4=O)cc1	.	9.3µM	?	.	.	/
Cc1cc(S(=O)(=O)N2CCOCC2)ccc1OCC(=O)Nc1ccc(Br)cc1F	.	?	.	.	.	.
C=CCN(c1ccccc1)S(=O)(=O)c1cccc2cccnc12	.	.	.	.	.	.
COc1ccc(NC(=O)Cn2c(=O)oc3cc(S(=O)(=O)NC4CCCC4)ccc32)cc1OC	/	/	/	+	/	/
C/C(=N\NC(=O)c1ccc(O)cc1)c1cc2ccccc2o1	29	?	?	?	59	.
CCOC(=O)c1c(C)n(C)c2ccc(O)c(S(=O)(=O)c3ccccc3)c12	.	/	.	.	.	.
C#Cc1cccc(C(=O)N2CCCC(CCC(=O)NCc3ccccc3F)C2)c1 (stereo unspecified)	/	/	.	.	/	/
CCCCCCCCN1N=N[C@H]2[C@H]1[C@@H]1C[C@H]2N(C(=O)OC(C)(C)C)O1	/	/	.	.	/	/
O=C(Nc1ccccc1F)c1cc(S(=O)(=O)N2CCOCC2)ccc1N1CCOCC1	/	?	.	.	/	.
SMILES	Cycloheximide cs	Pf growth 96h	HCV inhibitor	HCMV inh	Shiga toxin inh	Pf growth 48h
CCCCN=C(C)c1c(O)c2ccccc2oc1=O	32	.	.	.	.	.
COc1ccc(C(=O)NCCN2C(=O)S/C(=C\c3cccnc3)C2=O)cc1[N+](=O)[O-]	24.6	?	.	.	43.0	?
CNc1ccc(-c2nc(-c3ccccn3)no2)cc1[N+](=O)[O-]	/	/	/	.	/	/
CCOc1ccc(NC(=O)CN(C)C(=O)c2ccc3[nH]c4c(c3c2)CC(C)CC4)cc1OCC (stereo unspecified)	/	.	0.56µM	/	/	.
COc1ccc(-c2noc(N3CCCC(C(=O)Nc4ccccc4F)C3)n2)cc1 (stereo unspecified)	.	10µM	.	.	.	.
CN1CCN(CP(=O)(N2CCOCC2)N2CCOCC2)CC1	.	.	.	.	.	.
Cc1ccc(C(C)(C)C)cc1S(=O)(=O)N1CCC(C(=O)N2CCN(c3ccc(O)cc3)CC2)CC1	/	10µM	?	?	/	3.7µM
O=C(COC(=O)c1c[nH]c2ccccc12)NC1CCCC1	/	.	.	.	/	.
COc1ccccc1-c1coc2cc(OC(=O)N3CCOCC3)ccc2c1=O	48	.	.	.	101	.
O=C(COc1ncnc2ccc(Br)cc12)NC1CCCC1	/	.	.	.	/	.
CN(C)S(=O)(=O)N1CCN(c2ccnc3cc(Cl)ccc23)CC1	.	.	.	/	.	.
O=C(Nc1ccncc1)Nc1cccc(F)c1	29	.	.	.	.	?
Cc1ccc(NC(=S)NCc2ccccn2)cc1	38	.	.	.	108	.
CSc1ncc(Cl)c(C(=O)Nc2c(C(=O)c3ccc(C)cc3)oc3ccccc23)n1	/	/	/	.	/	/
COc1ccc(CNC(=O)CCC(=O)c2ccccc2)cc1	/	.	.	.	/	15µM
Oc1cccc(-c2nc3c4c(ncn3n2)-c2ccccc2CC42CCCC2)c1	.	9.28µM	/	-93.3	.	11.7µM
COc1ccc(CNC(=O)Nc2ccc3c(c2)N(C)C(=O)c2ccccc2S3)cc1	/	/	/	.	/	/
O=C(CBr)c1ccc([N+](=O)[O-])c(CS(=O)(=O)c2ccc(Cl)cc2)c1	.	.	.	.	.	.[0.00184 µM]
c1ccc2[nH]c(-c3ccnc4ccccc34)nc2c1	27	?	.	.	.	.
Cc1ccc(NC(=O)[C@H](C)NC(=O)C2CCN(C(=O)[C@@H](N)C(C)C)CC2)cc1	.	.	.	.	.	.
O=C(N/C(=C/C=C/c1ccccc1)C(=O)N1CCOCC1)c1ccccc1Br	.	.	.	.	.	?
CC1=CC(C)(C)N(C(=O)CCl)c2cc(C)ccc21	.	?	?	.	.	.
COc1ccc(NC(=O)CC2C(=O)N(c3ccc(Cl)cc3)C(=S)N2NC(=O)c2cccc(F)c2)cc1 (stereo unspecified)	16	.	.	.	.	.
CC(Oc1ccc(F)cc1)C(=O)Nc1cccc(S(=O)(=O)N(C)c2ccccc2)c1 (stereo unspecified)	/	/	/	.	/	/
CCCCCCCNC(=O)C1(CC2CC(c3ccc(Cl)cc3)=NO2)CCN(C(=O)c2ccccc2)CC1 (stereo unspecified)	.	9.3µM	.	.	.	?
CCCCOc1cccc(C(=O)N(Cc2ccc(C)o2)c2ccccn2)c1	/	/	/	.	/	/
CC(=O)Oc1ccc(C(=O)OCC(=O)c2c(N)n(C)c(=O)n(C)c2=O)cc1OC(C)=O	.	.	.	.	.	.
COc1ccc(OC)c(Nc2nc(NCCC(C)C)nc(N)c2[N+](=O)[O-])c1	.	?	?	?	.	?
Cc1cccc(C(=O)O/N=C/c2ccc(Br)cc2)c1	44	.	.	.	88	.
